Bioassay records from PubChem.
Shiga inhibitor: A qHTS for Small Molecule Inhibitors of Shiga Toxin. Vero cells, Shiga toxin protein synthesis inhibition reporter. inhibition, % at 38.7 µM. hit rate 9.2% among 290,000; in the data active = inhibition mostly above about 28%, no sharp cut-off; inactive = mostly below about 43%; note: 0% is about no effect
FMDV antiviral: High Throughput Screening for Foot and Mouth Disease Virus Antivirals. Potency, µM (highest dose often 57.9 µM), without a hit: at the top dose activity change, negative = inhibition, most hits filed as inhibitors. hit rate 1.2% among 410,000. FMDV antiviral cell-based qHTS; calls by dose curve; tested in HEK293T cells; note: read-out not given here; potency is the fitted concentration of half-maximal effect; % is set by controls: 0 for no effect and ±100 for the full control effect; nearly all actives have a fitted effect of over 45% in size
Lassa entry inh: qHTS for Inhibitors of binding or entry into cells for Lassa Virus; Lassa virus pseudotype entry inhibition, cell reporter; Potency, µM (doses to about 37.9 µM), without a hit: at the highest dose activity change, negative = inhibition, actives largely listed as inhibitors; hit rate 1.2% among 300,000; calls by dose curve; tested in HEK293 cells; note: potency is the fitted concentration of half-maximal effect; % is set by controls: 0 for no effect and ±100 for the full control effect; nearly all actives have a fitted effect of over 50% in size
Marburg entry inh: qHTS for inhibitors of binding or entry into cells for Marburg Virus | hit rate 1.8% among 300,000 | Marburg virus pseudotyped entry inhibition, cell reporter | Potency, µM (series often up to 37.8 µM), for the others: at the top dose activity change, negative = inhibition, usual class: inhibitors; calls by dose curve; tested in HEK293 cells; note: potency is the fitted concentration of half-maximal effect; % is set by controls: 0 for no effect and ±100 for the full control effect
HCV inhibitor: qHTS Assay for Inhibitors of Hepatitis C Virus (HCV); Huh7.5.1 HCVcc-Cre infection, luciferase reporter, 44 h; Potency, µM (series often up to 41.8 µM), for the others: at the highest dose activity change, negative = inhibition, most hits filed as inhibitors; hit rate 3.4% among 340,000; AID 651820, 2012; active = well fitted inhibition curve with a large enough effect; inconclusive = small, poorly fitted or top-dose-only effect, or another doubt; inactive = no such curve, though single readings can be large or run the other way; note: potency is the fitted concentration of half-maximal effect; % is set by controls: 0 for no effect and ±100 for the full control effect
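Infectious HCV cell culture screen: compound-treated cells (1,000/well, pre-plated 4 h) are infected with HCVcc-Cre at roughly 0.5 moi and grown 44 h. Infection is quantified by luciferase signal after 15 min substrate incubation at room temperature.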
CHX counter: Cycloheximide Counterscreen for Small Molecule Inhibitors of Shiga Toxin; cell reporter, cycloheximide protein synthesis inhibition counterscreen; AID 2314, 2010; max response, %; hit rate 12% among 300,000; in the data active = max response mostly above about 13%, no sharp cut-off; inactive = mostly below about 14%; note: read at 38.3 µM for the half of the compounds with a filed dose; 0% is about no effect
* hit, by the source's call; ? = inconclusive; . = no result given; ! = not active in a repeat; [ ] = remark or other dose. Hits are enriched below; roughly 13% of the tested compounds scored in any of these assays.

SMILES	Shiga inhibitor	FMDV antiviral	Lassa entry inh	Marburg entry inh	HCV inhibitor	CHX counter
CCOc1ccccc1CNC(=O)Cc1ccc(NC(=O)N2CCCCc3ccccc32)cc1	.	-16.5%	4.47µM*	.	.	.
O=C(CSc1nncn1-c1ccccc1)NC1CCCC1	-3.3	-6.6%	.	.	-3.5%	-3.6
Cc1cccc(NC(=O)/C=C/c2ccc([N+](=O)[O-])s2)c1	21.0	0.0%	?	?	11.2µM*	1.3
CCOC(=O)[C@]12Cc3cc(C)ccc3[C@H]1N(CCC(=O)OC)C(=O)c1cc(OC)ccc12	.	31.6µM*	.	.	.	.
Cc1cc(OCc2cc(C(=O)N(C)CC3CCOCC3)no2)cc(C)c1Cl	46.1*	-12.6%	.	.	?	35.3*
O=[N+]([O-])c1cccc(CSc2nc3ccccc3[nH]2)c1	38.0	13.6%	?	?	-9.2%	13.2*
Cc1cc(NS(=O)(=O)c2ccc3nc(-c4ccccc4)[nH]c3c2)ccc1Br	.	13.9%	-18.2%[46.1 µM]	1.1%[46.1 µM]	.	.
CCCCCN1C(=O)c2ccccc2[C@@]2(C(=O)OCC)Cc3cc(OC)ccc3[C@@H]12	.	10µM*	.	.	.	.
O=C(Nc1ccc(Cl)cc1)C1CCCC1	20.6	9.1%	.	.	-22.4%	5.9
Nc1c(N(CCC2=CCCCC2)C(=O)COc2ccc(F)cc2)c(=O)[nH]c(=O)n1Cc1ccccc1	.	-22.0%	.	.	12.6µM*	.
CC(NC(=O)/C(C#N)=C/c1cccs1)c1ccccc1 (centres undefined)	35.6	-5.6%	15.9%	-6.2%[46.1 µM]	11.0%	12.6
COc1ccccc1-c1nc(SCC(=O)c2ccc(Cl)cc2)n[nH]1	.	-5.3%	-2.5%[46.1 µM]	3.3%[46.1 µM]	.	.
COC(=O)c1cc(C)nc2c1C(=O)C(=O)C=C2N1CCOCC1	-24.9	3.55µM*	?	?	2.51µM*	-6.0
Cc1nnsc1-c1onc(C)c1C(=O)O/N=C/c1ccc(Cl)cc1	-7.7	-1.2%	.	.	12.7%	0.8
CC(C)(CNC(=O)c1sc2cc(F)ccc2c1Cl)N1CCOCC1	23.7	-5.0%	13.4%	5.1%	11.2µM*	10.4
CC(C)N1CC(O)=C(c2nc3ccccc3c(=O)[nH]2)C1=N	29.6	16.4%	8.7%	-3.1%	6.4%	5.1
O=C(CCc1ccccc1)Nc1ccc(N2CCOCC2)c(Cl)c1	-1.7	-6.1%	18.9%	19.2%	?	-0.7
Cc1ccccc1Cn1cc(NC(=O)c2cc(-c3cccs3)on2)cn1	-11.8	-18.9%	-22.3%	-27.5%	-17.7%	-3.3
O=C(CCc1ccc(S(=O)(=O)NC2CCCCC2)cc1)NCc1ccccn1	97.6*	33.3%	-1.4%	4.0%	33.5%	44.3*
Cc1cc(C=O)c(C)c2c1[nH]c1ccccc12	.	3.8%	?	-2.6%	-26.3%	.
O=C(Cn1cc(SCc2ccc(C(F)(F)F)cc2)c2ccccc21)N1CCCCCC1	.	-5.8%	?	.	.	.
O=C(COc1ccccc1/C=C\c1nc(O)c([N+](=O)[O-])c(=O)[nH]1)Nc1ccccc1	-0.7	46.1%	4.2%	?	8.4%	1.7
Cc1ccc(NC(=O)c2ccc(NCCCN3CCC(C)CC3)c([N+](=O)[O-])c2)c(C)c1	-6.9	4.0%	.	.	11.2µM*	-7.6
COc1ccc(C)cc1S(=O)(=O)Nc1cccc(-c2ccc(N3CCCCCC3)nn2)c1	26.7	7.8%	.	.	10µM*	20.1*
Cc1ccccc1OCC(=O)Nc1ccc([N+](=O)[O-])cc1	.	4.5%	-0.4%	?	2.3%	-2.8
SMILES	Shiga inhibitor	FMDV antiviral	Lassa entry inh	Marburg entry inh	HCV inhibitor	CHX counter
O=C(CSc1ncccn1)NCc1ccccc1	54.3	65.9%	?	?	16.6%	17.6*
CCN(CC)CCCNC(=O)c1cc(-c2ccc3c(c2)OCO3)on1	25.7	0.2%	6.8%[46.1 µM]	?	-11.9%	5.9
Cc1ccc2c(c1C)NC(=O)C21N2CCCC2C(C(=O)c2ccc3ccccc3c2)C12C(=O)Nc1ccccc12 (centres undefined)	38.6	48.0%	.	.	?	56.4*
NS(=O)(=O)c1ccc(N/C=C\C(=O)c2ccncc2)cc1	26.4	4.6%	0.6%	?	9.7%	7.5
CCn1ccc(C(=O)Nc2ccccc2Cl)n1	63.3*	18.9%	.	.	-7.3%	40.9*
CSc1ccccc1NC(=O)c1cc(-c2cccs2)on1	55.8*	48.6%	19.1%	?	2.9%	15.3
COc1ccc(N2CCN(C(c3cc(OC)ccc3OC)c3nnnn3Cc3ccco3)CC2)cc1 (centres undefined)	-3.4	22.0%	?	10µM*!	12.3%	-1.8
CC(C)c1ccc(CN2CCN(C(=O)CCl)CC2)cc1	10.5	17.8µM*	?	?	11.2µM*	3.0
C=CCn1c(SCC(=O)Nc2ccc(-c3nc4ccc(C)cc4s3)cc2)nnc1-c1ccncc1	38.9	33.3%	?	?	1.2%	19.0*
N#CC1=C(N)Oc2c(c(=O)sc3ccccc23)C1c1cccnc1 (centres undefined)	6.2	-24.5%	?	?	?	-0.9
O=C(Nc1cccc(O)c1)c1cc(-c2ccc3c(c2)OCO3)on1	-1.9	11.2µM*	?	?	7.1%	2.6
COC(=O)c1cc2ccc(OC)cc2c2cc(OC)c(OC)cc12	.	?	.	.	1.41µM*	.
CN=c1scc(-c2ccc(Br)cc2)n1C	-10.8	-6.4%	18.6%	7.3%[46.1 µM]	-24.2%	2.5
COc1cccc(/C=N/NC(=O)c2cnccn2)c1OC	50.0*	40.7%	5.4%	-6.3%[46.1 µM]	6.6%	17.2*
Cc1ccc2[nH]c(=O)c(CN(Cc3nnnn3C3CCCC3)C3CCCCC3)cc2c1	0.6	.	1.4%	-3.2%	24.8%	-1.4
COc1ccccc1Oc1ccc(NC(=O)Cc2ccccc2)cc1	.	57.2%	.	.	?	.
CC1=CC(C)(C)N(S(=O)(=O)c2ccc(C)cc2)c2cc(C)ccc21	13.9	.	?	2.59µM*	?	-0.8
Cc1ccc(C(NC(=O)N2CCOCC2)C(Cl)Cl)cc1F (centres undefined)	39.2	-10.8%	-2.5%	14.6%	13.9%	1.0
COc1cccc(CN(C)C(=O)c2cc(-c3ccc(F)cc3)nc3ccccc23)c1	-14.3	-27.0%	?	?	31.6µM*	-3.6
O=C(Nc1ccccc1)OCc1cc(-c2ccccc2Cl)on1	69.5*	34.0%	-24.3%	?	?	39.5*
